The record followed here is the supplement of paper PMC10338343.

± gives the standard deviation. In all, about 6,200 sequences were measured (“pre-steady-state target cleavage rate”: median about 0.29, highest 2% from about 2 on). The sample as a whole holds a higher share of the highest values than the screen did.
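Also: 1 nM active piRISC with 0.1 nM target library at 33 °C single turnover.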

This test has as its system MIWI (PIWIL1) piRISC loaded with piRNA #1 (30 nt). In words: pre-steady-state target cleavage rate (min^-1); MIWI and MILI are mouse PIWI proteins and EfPiwi is from a freshwater sponge; tags in brackets are library labels; higher = faster piRNA-guided slicing of the target. The settings on record: guide: piRNA #1 5'p-UGAGGUAGUAGGUUGUAUAGUAUCCAGAGG; auxiliary factor: 500 nM mouse GTSF1. The procedure, abridged:
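In HEPES–potassium acetate buffer at 33 °C, […] transcribed, DNA-blocked target RNA library was mixed with 1 nM active affinity-purified piRISC carrying one synthetic guide, with or without 500 nM GTSF1 partner protein, for 0–8 or 0–960 min. Uncleaved targets were sequenced and normalised to depth and to weakly complementary targets; three trials were pooled and k3 was capped at 0.0001 min^-1. The pre-steady-state cleavage rate followed from a burst-and-steady-state fit.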
Turning to GGAGUGCAUAGUAUACAACCUACUACCUCA, the “pre-steady-state target cleavage rate” value came out at 0.659 ± 0.04.

Take GGACUGGAUACUAUACAACUUACUACCUCA: the “pre-steady-state target cleavage rate” value worked out at 0.518 ± 0.023.

Regarding GCUCUGGAUACUAUACAAGCUACUAGCUCA, the “pre-steady-state target cleavage rate” value worked out at 0.745 ± 0.073.

In the case of CCCUGGAUACUAUACAACCUACUACCUCA, the “pre-steady-state target cleavage rate” value was determined as 2.52 ± 0.18.

Consider “GCUCUGGAUACUAUACAACCUACUACCUCA [g2:g29:cont:t1A]”, for which the “pre-steady-state target cleavage rate” value was found to be 1.89 ± 0.1.

Turning to “GGUCUGGAUACUAUACAACCUACUACCUCC [g2:g28:cont:t1C]”, the “pre-steady-state target cleavage rate” value was 1.54 ± 0.11.

In the case of GGAGACCUAACAAUACAACCUACUACCUGA, the “pre-steady-state target cleavage rate” value amounted to 0.00542 ± 0.0049.

As to GGUCUGCAUACUAUACAACCUACUACCACA, the “pre-steady-state target cleavage rate” value is 0.7 ± 0.07.

Turning to GGUGUGGAUACUAUACAACCUUCUACCUCA, the “pre-steady-state target cleavage rate” value was found to be 0.734 ± 0.033.

On to CCUCUGGAUACUAUACAACCUACAACCUCA, for which the “pre-steady-state target cleavage rate” value is 1.56 ± 0.1.

Take CCUCCGGAUACUAUACAACCUACUACCUCA: the “pre-steady-state target cleavage rate” value was 2.08 ± 0.14.

For the sequence GCUCCGGAUACUAUACAACCUACUACCUCA, the “pre-steady-state target cleavage rate” value worked out at 1.81 ± 0.12.

With CCUCUGGAUAGUAUACAACGUACUACCUCA, the “pre-steady-state target cleavage rate” value was 0.0367 ± 0.011.

For the sequence CCUCUGGAUACUAUACAACCUACUACCUUCA, the “pre-steady-state target cleavage rate” value worked out at 1.88 ± 0.12.

Turning to GGAGACCUAUCUAUACAACCUUCUACCACA, the “pre-steady-state target cleavage rate” value is 0.136 ± 0.015.

Regarding CCUCACCAUACUAUACAACCUACUACCUCA, the “pre-steady-state target cleavage rate” value amounted to 2.03 ± 0.12.

For GCUCUGGAUACCUAUACAACCUACUACCUCA, the “pre-steady-state target cleavage rate” value came out at 1.06 ± 0.08.

For GGACUGGAUACUAUACAACGUACUACCUGA, the “pre-steady-state target cleavage rate” value came out at 0.377 ± 0.047.

In the case of GCUCAGGAUACUAUUCAACCUACUACCUCA, the “pre-steady-state target cleavage rate” value worked out at 2.09 ± 0.13.

Take GCUCUCGAUACUAUACAACCUACAACCUCA: the “pre-steady-state target cleavage rate” value stood at 1.01 ± 0.078.

On to GGUCGGGAUACUAUACAACCUACUACCUCA, for which the “pre-steady-state target cleavage rate” value was found to be 1.66 ± 0.11.

Regarding GCUCAGGAUACUAUACAACCUACAACCUCA, the “pre-steady-state target cleavage rate” value was found to be 0.866 ± 0.076.

Take GGAGAGAUACUAUACAACCUACUACCUCA: the “pre-steady-state target cleavage rate” value amounted to 1.89 ± 0.11.

As to GGAGACCUUACAAUAGAACCUACUACCUCA, the “pre-steady-state target cleavage rate” value came to 0.167 ± 0.022.

As to GGAGACCAUAACUAUACAACCUACUACCUCA, the “pre-steady-state target cleavage rate” value was 1.24 ± 0.089.

In the case of GGUCACGAUACUAUACAACCUACUACCUCA, the “pre-steady-state target cleavage rate” value stood at 1.89 ± 0.12.

GGACUGGAUACUAUACCACCUACUACCUCA: the “pre-steady-state target cleavage rate” value worked out at 1.17 ± 0.082.

GGAGAGGAUACUAUAGCAACCUACUACCUCA: the “pre-steady-state target cleavage rate” value was 0.61 ± 0.07.

On to GCUCUGGAUACUAUACAACCUACUAACCUCA, for which the “pre-steady-state target cleavage rate” value came out at 1.71 ± 0.11.

Take GCUCUCGAUACUUUACAACCUACUACCUCA: the “pre-steady-state target cleavage rate” value was found to be 1.69 ± 0.11.

For the sequence CCUCUGGAUACUAUACAACCUAUUACCUCA, the “pre-steady-state target cleavage rate” value is 2.07 ± 0.13.

Consider GGACUGGAUACUAUACAACCUACUACCUCCA, for which the “pre-steady-state target cleavage rate” value was 2.19 ± 0.17.

Regarding “GCUCUGGAUACUAUACAACCUACUACCUCC [g2:g29:cont:t1C]”, the “pre-steady-state target cleavage rate” value is 2 ± 0.13.

In the case of GGAGUGGAUACUAUCAACCUACUACCUCA, the “pre-steady-state target cleavage rate” value was 1.58 ± 0.11.

As to GGAGACCUAACUAUAGAACCUACUACCUGA, the “pre-steady-state target cleavage rate” value was determined as 0.188 ± 0.066.

Turning to CCUCUGGUUACAAUACAACCUACUACCUCA, the “pre-steady-state target cleavage rate” value was 2.15 ± 0.13.

For GGAGACCUAUGUAUACAAUCUACUACCUCA, the “pre-steady-state target cleavage rate” value came out at 0.0144 ± 0.0036.

For the sequence GCUCUGAAUACUAUACAACCUACUACCUCA, the “pre-steady-state target cleavage rate” value was 1.89 ± 0.12.

Turning to GGUCUCGAUACUUUACAACCUACUACCUCA, the “pre-steady-state target cleavage rate” value was found to be 1.54 ± 0.093.

As for “CCUCUGGAUACUAUACAACCUACUACCUCU [g2:g30:cont:t1U]”, the “pre-steady-state target cleavage rate” value turned out to be 2.36 ± 0.14.

For the sequence GGAGUGGUUACAAUACAACCUACUACCUCA, the “pre-steady-state target cleavage rate” value turned out to be 1.2 ± 0.079.

Consider GCUCUGGAUACUAUACAACCUAAUACCUCA, for which the “pre-steady-state target cleavage rate” value worked out at 1.55 ± 0.12.

As for GCACUGGAUACUAUACAUCCUACUACCUCA, the “pre-steady-state target cleavage rate” value came out at 1.88 ± 0.096.

Regarding GCUCUUGGAUACUAUACAACCUACUACCUCA, the “pre-steady-state target cleavage rate” value was 2.1 ± 0.1.

As for GGAGACCUUACUAUACAACCUACUACCUGA, the “pre-steady-state target cleavage rate” value worked out at 0.777 ± 0.077.

For the sequence CCUCUGGAUCCUAUACAACCUACUACCUCA, the “pre-steady-state target cleavage rate” value amounted to 1.38 ± 0.14.

For GGACUCGAUUCUAUACAACCUACUACCUCA, the “pre-steady-state target cleavage rate” value is 1.61 ± 0.14.

With GGACUGGAAACUUUACAACCUACUACCUCA, the “pre-steady-state target cleavage rate” value worked out at 0.689 ± 0.076.

As for CCUCUGGAUACUAUUCAACCUAGUACCUCA, the “pre-steady-state target cleavage rate” value came out at 0.085 ± 0.021.

With GGAGACCAUACUAUACAACCUACUUCCUCA, the “pre-steady-state target cleavage rate” value worked out at 0.666 ± 0.054.

GGACUGGAUACGAUACAACCUACUACCUCA: the “pre-steady-state target cleavage rate” value was determined as 1.64 ± 0.1.

On to GGUAUGGAUACUAUACAACCUACUACCUCA, for which the “pre-steady-state target cleavage rate” value amounted to 1.88 ± 0.11.

For the sequence GGAGUGGAUACUAUACAACGUACUAGCUCA, the “pre-steady-state target cleavage rate” value was found to be 0.0857 ± 0.017.

As for CCUAUGGAUACUAUACAACCUACUACCUCA, the “pre-steady-state target cleavage rate” value came out at 2.15 ± 0.12.

GGAGACCUAACUUAUACAACCUACUACCUCA: the “pre-steady-state target cleavage rate” value came to 0.23 ± 0.041.

Take GGUGUGGAUACUAUACAACCUACUACCUGA: the “pre-steady-state target cleavage rate” value worked out at 0.419 ± 0.069.

Turning to GCUCUCCAUACUAUACAACCUACUACCUCA, the “pre-steady-state target cleavage rate” value was 2.13 ± 0.13.

For GGAGACCUAUCUAUACAACCUACUAGCUCA, the “pre-steady-state target cleavage rate” value was determined as 0.517 ± 0.046.

For the sequence GGAGACCAUACUAUUCAACCUACUACCUGA, the “pre-steady-state target cleavage rate” value turned out to be 0.64 ± 0.075.

For the sequence GCUCUCGAUACUAUACAACCUACUACGUCA, the “pre-steady-state target cleavage rate” value was 1.24 ± 0.079.

Turning to GGAGACCUAACUAUACAACCUAGUUCCUCA, the “pre-steady-state target cleavage rate” value stood at 0.0155 ± 0.0059.

For the sequence GGAGACCUUACUAUACAACCUACUUCCUCA, the “pre-steady-state target cleavage rate” value worked out at 0.399 ± 0.035.

For the sequence GGACUGGAUACAUAACAACCUACUACCUCA, the “pre-steady-state target cleavage rate” value was 0.634 ± 0.11.

As to GGAGUGCAUUCUAUACAACCUACUACCUCA, the “pre-steady-state target cleavage rate” value was determined as 1.32 ± 0.11.

Turning to GCUCUCGAUACAAUACAACCUACUACCUCA, the “pre-steady-state target cleavage rate” value came to 2.07 ± 0.12.

On to UCUCUGGAUACUAUACAACCUACUACCUCA, for which the “pre-steady-state target cleavage rate” value was 2.04 ± 0.1.

Turning to CCUCUGGAUACUUUACAACCUACUACCUGA, the “pre-steady-state target cleavage rate” value amounted to 0.715 ± 0.1.

Turning to GCUCUGGCAUACUAUACAACCUACUACCUCA, the “pre-steady-state target cleavage rate” value came out at 2.17 ± 0.12.

As to CCUCUCGAUACUAUACAACCUACUACCUCA, the “pre-steady-state target cleavage rate” value came to 2.01 ± 0.12.

In the case of GGAGAGGAUACGUAUACAACCUACUACCUCA, the “pre-steady-state target cleavage rate” value came to 0.484 ± 0.047.

Regarding GCUCUGGGAUACUAUACAACCUACUACCUCA, the “pre-steady-state target cleavage rate” value is 1.89 ± 0.096.

As to “CCUCUGGAUACUAUACAACCUACUACCUCG [g2:g30:cont:t1G]”, the “pre-steady-state target cleavage rate” value was 1.32 ± 0.094.

Turning to GCUCUGGUUACUAUACAACCUACUACCACA, the “pre-steady-state target cleavage rate” value was found to be 2.3 ± 0.24.

Regarding CCUCUGGAUACUAUACAACCUCCUACCUCA, the “pre-steady-state target cleavage rate” value came to 1.32 ± 0.068.

With CCUCUGGAUACUAUACAACCUACUACCUACA, the “pre-steady-state target cleavage rate” value came to 1.79 ± 0.096.

As to GGAGUGGAUUCUAUACAACCUACUACGUCA, the “pre-steady-state target cleavage rate” value stood at 0.522 ± 0.048.

As for GGUUUGGAUACUAUACAACCUACUACCUCA, the “pre-steady-state target cleavage rate” value is 1.81 ± 0.084.

For GCUCUGGAUACUAUACAACCUACUACCUA, the “pre-steady-state target cleavage rate” value was determined as 1.37 ± 0.1.

Consider CCUCUGGAUACUAUACAACCUACUACUCUCA, for which the “pre-steady-state target cleavage rate” value was found to be 2.32 ± 0.16.

On to CCUCUGGCAUACUAUACAACCUACUACCUCA, for which the “pre-steady-state target cleavage rate” value amounted to 2.31 ± 0.12.

As to GCUCUGGAUACGAUACAACCUACUACCUCA, the “pre-steady-state target cleavage rate” value came out at 1.7 ± 0.086.

Consider CCUCUGGAUACUAUACAACCUAACUACCUCA, for which the “pre-steady-state target cleavage rate” value was 0.0333 ± 0.0068.

Turning to GGACCUGGAUACUAUACAACCUACUACCUCA, the “pre-steady-state target cleavage rate” value stood at 1.96 ± 0.14.

On to CCUCUGGAUACUAUAGAACCUACUACCUCA, for which the “pre-steady-state target cleavage rate” value is 0.664 ± 0.06.

With CCUCUGGAUACUAUACAACCUACUUCCACA, the “pre-steady-state target cleavage rate” value worked out at 0.337 ± 0.05.

Turning to GGAGUCGGAUACUAUACAACCUACUACCUCA, the “pre-steady-state target cleavage rate” value stood at 1.45 ± 0.091.

As to GGAGACCUAUGUAUACAUCCUAGUACCUCA, the “pre-steady-state target cleavage rate” value stood at 0.00528 ± 0.0014.

Regarding GCUCUGGUUACUAUACAACCUACAACCUCA, the “pre-steady-state target cleavage rate” value is 1.33 ± 0.079.

As for GGAGACCUAUCUUUUCAACCUACUACCUCA, the “pre-steady-state target cleavage rate” value is 0.0982 ± 0.032.

On to CCUCUGGUUACUAUACAACCUACUACCUCA, for which the “pre-steady-state target cleavage rate” value turned out to be 2.29 ± 0.13.

With CAUCUGGAUACUAUACAACCUACUACCUCA, the “pre-steady-state target cleavage rate” value came out at 1.37 ± 0.066.
